The source of these data is PubChem BioAssay (NCI).

“And” between values parts separate entries of the source, which are not always exact repeats. Equal entries are not always repeated. This is part of a sample that, as a whole, favours compounds with a hit. Of some 79,000 tested, about 15% had one in any assay. A number with no mark means an inactive call. The source made the active and inactive calls. No stated cut-off is given here; in the data, active means growth inhibition above about 70%; inactive means the rest.

A short description of assay [1]: NCI Yeast Anticancer Drug Screen. Data for the mec2-1 strain (AID 157). Conditions: S. cerevisiae mec2-1 strain, hits give high values. A digest of the protocol: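 mec2-1 yeast strain, carrying an alteration in DNA damage repair or cell cycle control, was exposed to compounds; growth inhibition was measured relative to vehicle-treated controls.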
Assay [2] in a line: NCI Yeast Anticancer Drug Screen. Data for the sgs1 mgt1 strain (AID 161).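 Further: 0% = growth of cultures given vehicle only.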 Conditions: S. cerevisiae sgs1 mgt1 strain, hits give high values. In outline: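 Yeast cells carrying a defined DNA-repair defect were exposed to test compounds. Growth inhibition was measured relative to vehicle-treated controls.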
Assay [3] can be described thus: NCI Yeast Anticancer Drug Screen. Data for the cln2 rad14 strain (AID 165).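 Further: 0% = growth equal to vehicle treated cultures.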 Conditions: S. cerevisiae cln2 rad14 strain, hits give high values. A digest of the protocol: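 Yeast carrying cln2 and rad14 alterations (cell cycle control and DNA damage repair) were exposed to compounds. Growth inhibition was measured against vehicle-treated controls.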
A short description of assay [4]: NCI Yeast Anticancer Drug Screen. Data for the bub3 strain (AID 167). Conditions: S. cerevisiae bub3 mutant strain, hits give high values. A digest of the protocol: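 Inhibition values come from growth of compound-treated mutant yeast normalised to vehicle-treated controls.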
A short description of assay [5]: NCI Yeast Anticancer Drug Screen. Data for the mlh1 rad18 strain (AID 175). Conditions: S. cerevisiae mlh1 rad18 strain growth inhibition, hits give high values. In outline:
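Growth inhibition of the yeast strain was measured after compound exposure and expressed relative to vehicle-treated controls. The strain carries defined defects in DNA damage repair.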

Assay [6] in a line: NCI Yeast Anticancer Drug Screen. Data for the rad50 strain (AID 155).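 Further: 0% = growth of vehicle-only cultures of the same strain.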 Conditions: S. cerevisiae rad50 strain growth inhibition; at 50.0 µM; hits give high values. In outline:
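A DNA repair-deficient yeast mutant serves as the test organism; compound-induced growth inhibition is calculated against vehicle-treated cells.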

The mark [7] stands for this setting: at 5.0 µM (retest, dose inferred, filed as 0.5).
[8] abbreviates: at 50.0 µM (retest, dose inferred, filed as 5.0).

For the compound `C[C@@H]1C[C@@H]([C@H](O)CC2CC(=O)NC(=O)C2)C(=O)[C@@H](C)C1`, the growth inhibition in assay [1] (setting [7]) was 98% (active); in assay [1] (setting [8]) it was 100% (active); in assay [1] (at 50.0 µM), 93.6% (active); in assay [2] (setting [7]), 94% (active); in assay [2] (setting [8]), 99% (active); in assay [2] (at 50.0 µM) it was 94.2% (active). For the same compound, the growth inhibition is 98% (active) in assay [3] (setting [7]); 99% (active) in assay [3] (setting [8]); 90.7% (active) in assay [3] (at 50.0 µM); 98% (active) in assay [4] (setting [7]); 99% (active) in assay [4] (setting [8]); 93.7% (active) in assay [4] (at 50.0 µM). In addition, the growth inhibition in assay [5] (setting [7]) was 93% (active); in assay [5] (setting [8]), 99% (active); in assay [5] (at 50.0 µM) it was 92.1% (active).
For the compound `CC/C(=C\c1ccccc1)[N+](=O)[O-]`, the growth inhibition in assay [1] (setting [7]) is 11%; in assay [1] (setting [8]) it was 100% (active); in assay [2] (setting [7]), 25%; in assay [2] (setting [8]) it was 100% (active); in assay [3] (setting [7]), 14%; in assay [3] (setting [8]), 99% (active). The growth inhibition is 28% in assay [4] (setting [7]), 100% (active) in assay [4] (setting [8]), -13% in assay [5] (setting [7]) and 98% (active) in assay [5] (setting [8]).
On to `CNC1(c2ccccc2)CC1`, for which the growth inhibition in assay [6] is 24.9%; in assay [1] (at 50.0 µM) it was -12.2%; in assay [3] (at 50.0 µM), -60.9%; in assay [4] (at 50.0 µM) it was 15.2%; in assay [5] (at 50.0 µM) it was -7.05%.
On to `O=P(CCP(=O)(c1ccccc1)c1ccccc1)(c1ccccc1)c1ccccc1.[Cl][Sn]([Cl])([c]1ccccc1)[c]1ccccc1`, for which the growth inhibition in assay [1] (setting [7]) is 45%; in assay [1] (setting [8]), 99% (active); in assay [1] (at 50.0 µM) it was 90.1% (active); in assay [2] (setting [7]), 91% (active); in assay [2] (setting [8]), 98% (active); in assay [2] (at 50.0 µM), 88.5% (active). The growth inhibition in assay [3] (setting [7]) is 32%; in assay [3] (setting [8]) it was 97% (active); in assay [3] (at 50.0 µM), 88.8% (active); in assay [4] (setting [7]), 81% (active); in assay [4] (setting [8]) it was 98% (active); in assay [4] (at 50.0 µM), 88% (active). Moreover, the growth inhibition was 88% (active) in assay [5] (setting [7]), 95% (active) in assay [5] (setting [8]) and 91.6% (active) in assay [5] (at 50.0 µM).
Regarding `CCOP(=O)(OCC)/C(C#N)=C(\C)c1ccco1`, the growth inhibition was -26.4% in assay [6]; -15.3% in assay [2] (at 50.0 µM); -18.4% in assay [3] (at 50.0 µM); -11.6% in assay [4] (at 50.0 µM); -1.2% in assay [5] (at 50.0 µM).
With `Cc1[nH]cc2c1C(c1ccccc1F)=NCC(=O)N2`, the growth inhibition in assay [1] (at 50.0 µM) is -3.5%; in assay [2] (at 50.0 µM), 17.4%; in assay [3] (at 50.0 µM), -13.7%; in assay [4] (at 50.0 µM), 8.4%; in assay [5] (at 50.0 µM), 0.1%.
For `[O-][n+]1c2ccccc2nn1-c1ccc(N(CCCl)CCCl)cc1`, the growth inhibition in assay [6] was 7.2%; in assay [1] (at 50.0 µM) it was 0.35%; in assay [3] (at 50.0 µM), -6.95%; in assay [4] (at 50.0 µM), -16.9%; in assay [5] (at 50.0 µM), -22.1%.
As to `COc1ccc2c(c1OC(C)=O)-c1cc(O)cc3c1C(C2)N(C(=O)CN(CCCl)CCCl)CC3` (stereo not given), the growth inhibition in assay [1] (at 50.0 µM) was 8.65% and 5.4%; in assay [2] (at 50.0 µM), 24.7% and -25.4%; in assay [3] (at 50.0 µM) it was 10.8% and -4.95%; in assay [4] (at 50.0 µM), 22.2% and -7.95%; in assay [5] (at 50.0 µM), -21.7% and -30.4%.
With `CCC1(c2c(F)c(F)c(N)c(F)c2F)CCC(=O)NC1=O` (stereo not given), the growth inhibition in assay [6] was -11.9%; in assay [2] (at 50.0 µM), -1%; in assay [3] (at 50.0 µM), 16.4%; in assay [4] (at 50.0 µM) it was -16.4%; in assay [5] (at 50.0 µM), 1.6%.
For `C=CC(C)(C)C12CC3C(=O)N/C(=C\c4cnc[nH]4)C(=O)N3C1Nc1ccccc12` (stereo not given), the growth inhibition was -11% in assay [1] (at 50.0 µM); 8.15% in assay [2] (at 50.0 µM); 1.45% in assay [3] (at 50.0 µM); -6.3% in assay [4] (at 50.0 µM); -14.8% in assay [5] (at 50.0 µM).
The corresponding values for `CCN1C(=O)NC(=O)C(CC)(N2CCCCC2)C1=O` (stereo not given) are 7.95%, 5%, 15%, 2.55% and 25.4%.
For `O=C(CCl)N(CCO)CCO`, the growth inhibition in assay [6] was -0.85%; in assay [2] (at 50.0 µM) it was -2.4%; in assay [3] (at 50.0 µM), -30.7%; in assay [4] (at 50.0 µM), 6.3%; in assay [5] (at 50.0 µM) it was 0.95%.
Regarding `CCC[CH2][Sn]1([CH2]CCC)[O]CC(Cc2ccccc2)[O]1` (stereo not given), the growth inhibition in assay [1] (setting [7]) was 22%; in assay [1] (setting [8]), 98% (active); in assay [1] (at 50.0 µM), 90.2% (active); in assay [2] (setting [7]), 54%; in assay [2] (setting [8]), 98% (active); in assay [2] (at 50.0 µM), 86.9% (active). The growth inhibition is 32% in assay [3] (setting [7]); 95% (active) in assay [3] (setting [8]); 84.7% (active) in assay [3] (at 50.0 µM); 55% in assay [4] (setting [7]); 98% (active) in assay [4] (setting [8]); 89.1% (active) in assay [4] (at 50.0 µM). Also, the growth inhibition is 39% in assay [5] (setting [7]), 97% (active) in assay [5] (setting [8]) and 88.5% (active) in assay [5] (at 50.0 µM).
In the case of `O=C(C1CO1)C(Cl)(Cl)Cl` (stereo not given), the growth inhibition in assay [1] (at 50.0 µM) is -6.85%; in assay [2] (at 50.0 µM), 3.8%; in assay [3] (at 50.0 µM), -8.2%; in assay [4] (at 50.0 µM), -15.2%; in assay [5] (at 50.0 µM) it was -2.35%.
As for `CC(OC(N)=O)C(F)(F)C(F)F` (stereo not given), the growth inhibition in assay [6] was -26.6%; in assay [2] (at 50.0 µM), 1.35%; in assay [3] (at 50.0 µM), -39.2%; in assay [4] (at 50.0 µM), -12.8%; in assay [5] (at 50.0 µM), -1.85%.
For `S=c1sc(-c2ccccc2)c[se]1`, the growth inhibition in assay [1] (setting [7]) was 2%; in assay [1] (setting [8]), 28%; in assay [1] (at 50.0 µM), 21.6%; in assay [2] (setting [7]), -2%; in assay [2] (setting [8]), 34%; in assay [2] (at 50.0 µM), 46.4%. Besides, the growth inhibition is -1% in assay [3] (setting [7]); 13% in assay [3] (setting [8]); 88.5% (active) in assay [3] (at 50.0 µM); -1% in assay [4] (setting [7]); 17% in assay [4] (setting [8]); 35.1% in assay [4] (at 50.0 µM). Besides, the growth inhibition in assay [5] (setting [7]) was -5%; in assay [5] (setting [8]), 41%; in assay [5] (at 50.0 µM), 32.9%.
With `C[CH2][Sn]([CH2]C)([n]1c(C)nc2ccccc21)[n]1c(C)nc2ccccc21`, the growth inhibition in assay [1] (at 50.0 µM) is 2.95%; in assay [2] (at 50.0 µM), -19.3%; in assay [3] (at 50.0 µM), 0.3%; in assay [4] (at 50.0 µM) it was 10.3%; in assay [5] (at 50.0 µM), -12.8%.
With `COCCOCCOC(=O)CBr`, the growth inhibition in assay [1] (setting [7]) was -7%; in assay [1] (setting [8]) it was 96% (active); in assay [1] (at 50.0 µM), 82.5% (active); in assay [2] (setting [7]), 1%; in assay [2] (setting [8]), 97% (active); in assay [2] (at 50.0 µM), 88.7% (active). The growth inhibition was 1% in assay [3] (setting [7]); 68% in assay [3] (setting [8]); 40.7% in assay [3] (at 50.0 µM); -3% in assay [4] (setting [7]); 94% (active) in assay [4] (setting [8]); 77.8% (active) in assay [4] (at 50.0 µM). Besides, the growth inhibition was -3% in assay [5] (setting [7]), 97% (active) in assay [5] (setting [8]) and 92.2% (active) in assay [5] (at 50.0 µM).
